From PubChem BioAssay (NCATS) come the findings set out here.

Records with an inconclusive call do not appear. Active and inactive are the calls of the source. Calls come from the whole dose curve; as a rule, active = well fitted curve in the direction sought with a large enough effect; inconclusive = small, poorly fitted or top-dose-only effect, or another doubt; inactive = no such curve, though single readings can be large; an effect the other way counts as inactive or inconclusive. Peptide text beside a SMILES is read from it. * marks the point of attachment. Hexanoyl = CCCCCC(=O)*

A short description of assay [1]: UWB1.289 Cancer Cell Toxicity qHTS against the NCATS CANVASS Library (AID 1347347). Note: nearly all actives have a fitted effect of over 60% in size. Note: potency is the fitted concentration of half-maximal effect. The settings on record: UWB1.289 viability, CellTiter-Glo luminescence, 72 h; series mostly up to 38.3 µM. The gist of the method: (§1)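 ATP content after 72 h treatment, detected by CellTiter-Glo luminescence (15min room-temperature development), reflects cell viability. Wells contained 1000 cells and received compounds at 11 concentrations.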
In general terms: Quantitative high-throughput screening tests each substance at several concentrations.

Assay [2] is described as follows: Panc-1005 Cancer Cell Toxicity qHTS against the NCATS CANVASS Library (AID 1347349). Note: nearly all actives have a fitted effect of over 60% in size. The settings on record: Panc-1005 viability, CellTiter-Glo luminescence, 72 h; series mostly up to 38.3 µM. The gist of the method:
as §1

Assay [3] can be described thus: UWB1.289-WTBRCA1 Cancer Cell Toxicity qHTS against the NCATS CANVASS Library (AID 1347354). Note: potency is the fitted concentration of half-maximal effect. The settings on record: UWB1.289-WTBRCA1 viability, CellTiter-Glo luminescence, 72 h; series mostly up to 38.3 µM. The gist of the method:
(§2)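 Luminescent ATP read-out (CellTiter-Glo, 15min at room temperature) measures survival after cells face an 11-point compound series for 72 hours at 37 degrees C/5% CO2.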

A short description of assay [4]: qHTS for Hypoxia signaling pathway (HIF-1) agonists against the NCATS CANVASS Library (AID 1347375). The following applies: HRE-bla ME-180 cells, HIF-1 beta-lactamase reporter, 17 h; series mostly up to 38.3 µM. The gist of the method:
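ME-180 HRE-bla reporter cells; 2,000/well, 0.5% dialyzed FBS; cpd added after 5 h, 17 h 37C/5% CO2; CCF4-AM 2 h RT; FRET 460/530 nm; CellTiter-Glo viability same wells, 30 min.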

The nature of assay [5]: qHTS for Antimalaria activity screened against the NCATS CANVASS Library (AID 1347380). Note: nearly all actives have a fitted effect of over 40% in size. Note: potency is the fitted concentration of half-maximal effect. The following applies: P. falciparum Dd2 growth, SYBR Green fluorescence, 72 h; series mostly up to 28.7 µM. The gist of the method:
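Dd2 strain, infected erythrocytes 2.5% Hct final / 0.3% parasitemia. 11-pt qHTS titration, 72 h, 37C, 5% O2, 5% CO2. Lysis buffer + SYBR Green, 18 h, fluorescence 485/535 nm.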

Assay [6] in a line: qHTS assay for small molecule disruptors of mitochondrial membrane potential screened against the NCATS CANVASS Library (AID 1347389). Note: nearly all actives have a fitted effect of over 60% in size. The settings on record: HepG2 mitochondrial membrane potential, m-MPI red/green ratio, 1.5 h; series mostly up to 46.1 µM. The gist of the method: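 HepG2, 2,000 cells/well, attached overnight; compound 1 hr, 37C, 5% CO2; Mito-MPS dye 30 min, 37C; fluorescence 535 nm (monomer) and 590 nm (aggregate); decreased 590/535 ratio = depolarization.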

The nature of assay [7]: COV-362 Cancer Cell Toxicity qHTS against the NCATS CANVASS Library (AID 1347352). The settings on record: COV-362 viability, CellTiter-Glo luminescence, 72 h; series mostly up to 38.3 µM. The gist of the method:
as §2

A short description of assay [8]: HPAF-II Cancer Cell Toxicity qHTS against the NCATS CANVASS Library (AID 1347346). Note: nearly all actives have a fitted effect of over 55% in size. Note: potency is the fitted concentration of half-maximal effect. The settings on record: HPAF-II viability, CellTiter-Glo ATP luminescence, 72 h; series mostly up to 38.3 µM. The gist of the method:
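Luminescence from CellTiter-Glo, added after 72 h compound exposure and a 15 min room-temperature incubation, served as the viability readout. HPAF-II cells (1000/well) received an 11-point concentration series.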

With `C=C[C@]1(C)CC[C@@H]([C@H](C)C(=O)CC=C(C)C)O1`, the Potency result in assay [1], in assay [2], in assay [3], in assay [5] and in assay [6] was “inactive” in each case. For the same compound, the compound was classed as inactive in assay [4].
For the compound `COC1C(C)OC(OCC23C[C@@H]4[C@H](C)CC[C@H]4C4(C=O)CC2C=C(C(C)C)C34C(=O)O)[C@@H](O)[C@H]1O` (stereo partly drawn), the Potency result in assay [1], in assay [7], in assay [3], in assay [5] and in assay [6] was “inactive” throughout.
Take `C[C@@]12C[C@@H](C[C@@H]3C(=O)O[C@@H](c4ccoc4)[C@H](OC(=O)c4ccccc4)[C@@H]31)OC2=O`: the Potency entry in assay [1], in assay [2], in assay [7], in assay [3] and in assay [5] was “inactive” each time. Moreover, the result in assay [4] was inactive.
As for `C/C=C1/C2=CCCN3C(=O)O[C@H]([C@H]1O)[C@H]23`, the Potency result in assay [8], in assay [3] and in assay [6] was “inactive” throughout. Besides, the outcome in assay [4] was inactive.
For `CN1CC[C@]23c4ccccc4N[C@H]1[C@]21CCN(C)[C@H]3Nc2ccccc21`, the Potency result in assay [1], in assay [2], in assay [7], in assay [3] and in assay [5] was “inactive” each time.
On to `C=C(Cl)[C@](Cl)(CBr)CC[C@@H](Br)C(C)(C)Cl`, for which the figures for the Potency in assay [1] and in assay [3] were 14.9 µM (active) and 18.8 µM (active), respectively. Besides, in assay [7], the Potency entry is “inactive”.
As to `COC(=O)[C@]1([C@H]2CCC(=O)O2)CC(=O)c2c(O)cc(C)cc2O1`, the Potency result in assay [1], in assay [2], in assay [3] and in assay [6] was “inactive” each time. In addition, the call in assay [4] was inactive.
As to `[C-]#[N+][C@@]12C(=O)[C@@H]3[C@@H](O[C@@]4(C(=O)N(C)c5cccc1c54)C3(C)C)C(=O)[C@@]2(C)C=C`, the Potency entry in assay [8], in assay [1], in assay [7] and in assay [3] was “inactive” in each case. In assay [4], the compound was classed as inactive.
For `C=C1[C@@]2(C)CC3C4(C)CCC(O)C(C)(C)C4CCC3(C)[C@]1(C(=O)OC)C(=O)C(C)(O)C2=O` (stereo partly drawn), the Potency entry in assay [1], in assay [2], in assay [7], in assay [3], in assay [5] and in assay [6] was “inactive” throughout. Also, in assay [4], the outcome was inactive.
As for `C[C@H](c1cnc(N)[nH]1)c1ccc(O)c2[nH]cc(-c3cnc(-c4c[nH]c5ccccc45)c(=O)[nH]3)c12`, the Potency entry in assay [1], in assay [2], in assay [7] and in assay [3] was “inactive” each time.
As for `Cc1cc(O)cc2c1C(=O)c1c(O)cc(O)cc1C2=O`, the Potency entry in assay [8], in assay [1], in assay [2] and in assay [6] was “inactive” in each case. In addition, the result in assay [4] was inactive.
Take `O=C1OC(CCO)c2cccc(O)c21` (stereo not drawn): the Potency result in assay [8], in assay [1], in assay [3], in assay [5] and in assay [6] was “inactive” in each case. Also, the compound was classed as inactive in assay [4].
As to `COC(=O)c1cccc2oc(-c3cccc4oc(-c5c(C)cccc5O)nc34)nc12`, the Potency in assay [8] is 2.66 µM (active); in assay [1], 5.29 µM (active). For the same compound, the call in assay [4] was inactive.
`CCCCCC(=O)N[C@@H](CC(C)C)C(=O)N[C@H](C=O)CCC(=O)O` (Hexanoyl-Leu-Glu-aldehyde): the Potency entry in assay [1], in assay [7] and in assay [6] was “inactive” throughout.
Turning to `CO[C@@H](C[C@@H](C)[C@@H](O)/C=C/C=C/CNC(=O)C(C)(C)[C@H](O)\C(C)=C/C=C\C=C\Cc1cnco1)[C@]1(O)[C@@H](C)C(=O)N(C)[C@@]12COC2=O`, the Potency result in assay [1], in assay [3] and in assay [6] was “inactive” throughout. For the same compound, the result in assay [4] was inactive.
Take `CN1CC[C@@]23c4ccccc4N[C@@H]1[C@@]21CCN(C)[C@@H]3Nc2ccccc21`: the Potency entry in assay [1] and in assay [2] was “inactive” in each case. The Potency in assay [5] is 0.0075 µM (active).
In the case of `O=Cc1ccc2n1C[C@]1(OC2)O[C@H](CO)[C@@H](O)[C@@H]1O`, the Potency result in assay [8], in assay [1] and in assay [2] was “inactive” throughout. Also, the result in assay [4] was inactive.
